Assay outcomes deposited in PubChem BioAssay by National Center for Advancing Translational Sciences (NCATS).
Pf Dd2 inh – qHTS Primary assay for Inhibitors of Plasmodium falciparum Dd2 growth in vitro | P. falciparum Dd2 growth, SYBR Green, 72 h | Potency, µM (doses to about 28.9 µM), hits mostly inhibitors | 120,000 compounds, 4.3% hits | AID 1347417, 2020; active = well fitted inhibition curve with a large enough effect; note: nearly all actives have a fitted effect of over 65% in size
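Readout: SYBR Green fluorescence, 485 nm excitation, 535 nm emission, after ~16 h lysis at 37C. Before that, Dd2-infected red cells (2.5% hematocrit) grew 72 h with compound, 29 uM top final concentration.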
Numbers stand for hits; – = inactive; [ ] = another dose, or the depositor's remark. The sample as a whole holds a higher share of hits than the screen did.

SMILES	Pf Dd2 inh
COc1cccc(CN2CCC3(COc4ccccc4C(=O)N3)C2)c1 (stereo not drawn)	–
COCC(=O)NCCC1CCN(C(=O)Nc2ccc(F)cc2)CC1	–
C[C@H]1[C@@H]2[C@@H](O)C([C@H](C)C(=O)NC3CCCCC3)CC[C@@]2(C)CC[C@@H]1NC(=O)c1ccccn1 (stereo partly drawn)	–
COc1ccc(S(=O)(=O)N2C[C@@H]3C[C@H](C2)c2c(NC(=O)c4cncnc4)ccc(=O)n2C3)cc1	–
COc1ccccc1N1CCN([C@H]2[C@@H]3OC[C@@H](O3)[C@@H](NCc3ccc(F)cc3)[C@@H]2O)CC1	7.94µM
COc1cc(CN2CCC(CO)(CN3CCCC3)CC2)ccc1F	7.9µM
CCOc1cc(C(=O)N2CCC[C@H]2c2nc(-c3ccc(OC)cc3)no2)cc(OCC)c1OCC	–
CCNC(=O)Nc1ccc2c(c1)CN(Cc1ccccc1OC)C(=O)C(C)O2 (stereo not drawn)	–
CN1c2cc(C(=O)NCc3ccccc3)ccc2C(=O)N2CCCCC21 (stereo not drawn)	–
CC(C)c1nc2cc(NC(=O)C[C@H]3NC(=O)c4ccccc4NC3=O)ccc2n1C	–
COc1nccc(N2CCC(CC(=O)NCCCN3CCCC3=O)CC2)n1	–
Cc1cnc(C(=O)N2CCC3(CC2)CC(N(Cc2ccc(F)cc2)C2CC2)CCO3)cn1 (stereo not drawn)	–
CC1(C)[C@H](Cc2cc(-c3ccc(F)cc3)on2)C[C@@H]1NC1CCC1	11µM
Cc1ccc2nc(-c3c[nH]c4ccccc34)c(Nc3ccccc3C)n2c1	–
Cc1cccc(-c2nc3cnccn3c2NCCC(=O)N2CCCCC2)c1	–
Cc1nc(CCC(=O)NCc2cc(Cl)cc3c(C)c(-c4ccccc4)[nH]c23)n[nH]1	–
COc1ccc(CNc2nc3ccccc3c3nc(-c4ccccc4)nn23)cc1	–
CC(C)c1ccc(NC(=O)O[C@@H]2CO[C@H]3[C@@H]2OC[C@@H]3NS(=O)(=O)c2cccs2)cc1	2.2µM
O=C(Cn1c(-c2cccs2)cc2ccccc21)NCCCN1CCN(c2cccc(Cl)c2)CC1	11µM
CC(=O)N1CCC(C(=O)N[C@H]2CCN3C(=O)N(c4ccc(C)cc4)C(=O)[C@@H]3C2)CC1	–
CC(NC(=O)CN1C(=O)COc2ccc(C(=O)COc3ccc(F)cc3F)cc21)c1ccccc1 (stereo not drawn)	–
Cc1ccc(C)c(NC(=O)C(C)N(c2ccccc2)S(C)(=O)=O)c1 (stereo not drawn)	–
COC[C@@H]1CN(C(=O)c2ncccc2C)C[C@H]1c1nc(C2CC2)no1	–
CC(=O)Nc1ccc(Nc2ncnc3c2c(-c2ccccc2)cn3-c2ccc(C)c(Cl)c2)cc1	7.1µM
COc1ccc(CN2CC(Oc3ccc(F)cc3F)C2)cc1	–
SMILES	Pf Dd2 inh
O=C(C1CCCC1)N1CC2(CCCN(Cc3ccc(Cl)cc3)C2)Cc2ccccc21 (stereo not drawn)	13µM
COC(=O)c1ccccc1NC(=O)N(Cc1ccc(C)cc1)Cc1cccn1-c1nnc(N2CCCC2=O)s1	–
COCCOc1cc(C)c2c(c1C)C[C@H](C(C)C(=O)N1CCC(O)CC1)CC2 (stereo partly drawn)	–
CC(=O)Nc1cccc(NC(=O)Cc2csc(COc3cccc(C)c3)n2)c1	–
O=C(Cc1c[nH]c2ncc(-c3cccnc3)cc12)NCc1ccccc1	5.6µM
CCC(=O)N1CCc2nc(N3CCN(Cc4cccnc4)CC3)sc2C1	–
COCCN1C(=O)[C@H]2CN(Cc3ccc(OC)c(Br)c3)C[C@H]2C1=O	–
O=C(NCc1ccc(F)cc1)c1nc(-c2cc(Cl)cc(Cl)c2)c2ccccn12	10µM
COc1ccccc1N1CCN([C@H]2[C@@H]3OC[C@@H](O3)[C@@H](NCc3ccncc3)[C@@H]2O)CC1	–
COc1ccccc1C(=O)NCc1nnc2c(-c3nc(C(C)C)no3)cccn12	–
COCc1cn(C[C@H]2C[C@@H](NC(=O)CC(C)(C)C)[C@H](O)[C@@H]2O)nn1	–
Fc1ccc(-c2cc(-c3ccccc3)c3c(n2)-c2ccccc2OC3)cc1	–
COCCNC(=O)Cc1ccc(N(Cc2cccc(F)c2)C(=O)c2ccco2)cc1	–
N#Cc1cccc(C(=O)N2CCCCCCNC(=O)CC2c2ccccc2)c1 (stereo not drawn)	–
Cc1ccc(N2CCC(NS(=O)(=O)C3CC3)C2=O)cc1C (stereo not drawn)	–
COC1C(=O)N(C2CCN(S(=O)(=O)c3cccc(F)c3)CC2)C12CCOCC2 (stereo not drawn)	–
Cc1cccc(-c2noc([C@@H]3Cc4nc[nH]c4CN3C(=O)Nc3cccc(C#N)c3)n2)c1	–
COc1ccc(NC(=O)c2cc3c(C)nn(-c4ccccc4)c3s2)c(OC)c1	–
Cn1c(=O)c2c(nc(SCC(=O)Nc3ccccc3)n2Cc2ccccc2F)n(C)c1=O	–
CCCCc1ccc(NC(=O)CN2C(=O)NC(c3ccccc3OCC)C3=C2COC3=O)cc1 (stereo not drawn)	–
COc1cccc(CC(=O)NC2CCN(c3cc(-c4ccccc4)[nH]n3)CC2)c1	–
CCOC(=O)c1c(C)oc2ncnc(NCCc3ccccc3)c12	–
O=C(NC(=O)c1ccccc1)Nc1ccc(-n2nc(C(F)(F)F)cc2C(F)(F)F)cc1	–
Cc1cc(C)cc(C(=O)NC2CCCN(c3cc(-c4ccc(F)cc4)[nH]n3)C2)c1 (stereo not drawn)	–
c1ccc(CC2=NOC3(CCN(C4CCCCC4)CC3)C2)cc1	10µM
SMILES	Pf Dd2 inh
CC(C)NC(=O)N1CCC2(CC1)CN(C(=O)c1ccnc(N)c1)Cc1ccccc1O2	–
CCC1CN(C(=O)N2CCC(C(=O)NCCCc3ccccc3)CC2)c2cc(C)ccc2O1 (stereo not drawn)	–
Cc1ccc(C(=O)Nc2cccc3cccnc23)cc1Cl	–
COc1ccc(OC2CN(Cc3ccccc3)C2)cc1	–
COc1cc2nc(SCC(=O)Nc3cccc(C)c3)n3nc(CCn4c(C)nc5ccccc54)nc3c2cc1OC	2.2µM
Cc1cc(C[C@@H]2COC[C@@H]2NC(=O)c2ccc(Oc3ccccc3)o2)on1	–
CN(C)C(=O)c1csc(N2CCN(c3cccc(Cl)c3)CC2)n1	–
COc1cc2c(cc1OC)C(CNC(=O)Cc1ccccc1)N(C(=O)NC(C)C)CC2 (stereo not drawn)	–
COCC(=O)N1CCc2cc(OC)c(OC)cc2C1COc1ccc2c(C)cc(=O)oc2c1 (stereo not drawn)	–
CCn1cc(C(=O)NCc2ccccc2Cl)c(=O)c2cc(S(=O)(=O)N3CCc4ccccc4C3)ccc21	10µM
Cc1noc(-c2ccn3c(CNC(=O)c4ccoc4)nnc3c2)n1	–
COc1ccccc1-c1cc2c(nc1OC)nc(CC1CC1)n2C	13µM
N#Cc1cccc(CN2CCC3(CC2)CN(c2ncccn2)CC3CO)c1 (stereo not drawn)	–
O=C(Nc1ccccc1F)N1CC2CC(C1)[C@H]1CCCC(=O)N1C2 (stereo partly drawn)	–
COc1ccc(-c2noc(CC3CCN(C(=O)c4ccc5c(c4)OCO5)CC3)n2)cc1	11.2µM
Cc1ccccc1CN1Cc2nc(-c3ccccc3)ccc2OCC1=O	–
CCc1ccc(NC(=O)Cn2c(-c3cnccn3)nc(C)c(C)c2=O)cc1	–
O=C(c1csc(N2CCN(c3ccccc3)CC2)n1)N1CCN(C2CCCCC2)CC1	–
